Values joined by “and” are separate entries in the source; they are usually repeats but may differ in a detail not shown here. Equal entries are not always repeated. Out of some 6,400 compounds screened, about 610 (9.5%) were called active. No stated cut-off is given here; in the data, active means activity change below about -70%; inconclusive means no clear call, values can overlap the other calls; inactive means above that. The entries come from a sample that favours actives as a whole. Some compounds were tested as several samples or in several runs, with calls that do not always agree.

This assay in a line: T. gondii ME49Luc in HeLa cells, luciferase assay, 72 h, no IFN-y (AID 1259421). The conditions noted are these: stronger effect = lower value, concentration not given here.
In the case of `COC(F)(F)C(Cl)Cl`, the activity change, negative = inhibition was 19.6% (inactive).

As for `COc1cccc(N2CCN(C3=Nc4c(F)cccc4[C@H](CC(=O)O)N3c3cc(C(F)(F)F)ccc3OC)CC2)c1`, the activity change, negative = inhibition was -1.57% (inactive).

On to `OC(CCl)CN1CC[N+]2(CC1)CC[N+]1(CCN(CC(O)CCl)CC1)CC2` (stereo not drawn), for which the activity change, negative = inhibition was 9.78% (inactive).

For `NC(=O)c1ccc(I)c([N+](=O)[O-])c1`, the activity change, negative = inhibition was 13.7% (inactive).

Consider `C=CC(=O)Nc1cccc(Nc2nc(Nc3ccc(Oc4ccnc(C(=O)NC)c4)cc3)ncc2F)c1`, for which the activity change, negative = inhibition is -38.8% (inactive).

For the molecule `OC1CCC(Nc2ncc3nc(Nc4c(F)cc(F)cc4F)n([C@H]4CCOC4)c3n2)CC1` (stereo partly drawn), the activity change, negative = inhibition was -77.1% (active).

As to `CCOc1nc2cccc(C(=O)O)c2n1Cc1ccc(-c2ccccc2-c2nn[nH]n2)cc1`, the activity change, negative = inhibition is -59.6% (inactive).

Take `COC(=O)C[C@H]1C(C)(C)C(=O)[C@@H]2CC3=C4CC(=O)O[C@@H](c5ccoc5)[C@]4(C)CCC3[C@@]1(C)C2=O` (stereo partly drawn): the activity change, negative = inhibition is -15.9% (inactive).

With `COc1cccc([C@H](O)C2CCN(CCc3ccc(F)cc3)CC2)c1OC`, the activity change, negative = inhibition was 11% (inactive).

Regarding `Cc1cc2nc3c(=O)[nH]c(=O)nc-3n(CC(O)C(O)C(O)CO)c2cc1C` (stereo not drawn), the activity change, negative = inhibition was 28.7% (inactive) and -4.94% (inactive).

As for `C[C@H]1[C@H](C)CC[C@]2(C(=O)O)CC[C@]3(C)C(=CC[C@@H]4[C@@]5(C)C[C@@H](O)[C@H](O)[C@@](C)(CO)[C@@H]5CC[C@]43C)[C@H]12`, the activity change, negative = inhibition is -67.1% (inactive) and -6.04% (inactive).

`Cc1cccc(Oc2cnc(=O)[nH]c2)c1`: the activity change, negative = inhibition is 9.21% (inactive).

As for `COc1cc(NS(C)(=O)=O)ccc1Cc1c2ccccc2nc2ccccc12`, the activity change, negative = inhibition is -78.8% (active).

Consider `CC[C@@H](C)Nc1cc(C(=O)NC2CC3CCC(C2)N3c2ccc(C(=O)C3CC3)cn2)c(C)cc1C(N)=O` (stereo partly drawn), for which the activity change, negative = inhibition is -89.6% (active).

Take `CCC(c1ccc(O)cc1)C(CC)c1ccc(O)cc1` (stereo not drawn): the activity change, negative = inhibition was 14.8% (inactive).

For `Nc1ncnc2c1ncn2[C@@H]1O[C@H](CO)[C@@H](O)[C@@H]1O`, the activity change, negative = inhibition was -51.5% (inactive).

`CCC(C)[C@H]1O[C@]2(C=C[C@@H]1C)C[C@@H]1C[C@@H](C/C=C(\C)[C@@H](OC3C[C@H](OC)C(O[C@H]4C[C@H](OC)[C@@H](NC(C)=O)[C@H](C)O4)[C@H](C)O3)[C@@H](C)/C=C/C=C3\CO[C@@H]4[C@H](O)C(C)=C[C@@H](C(=O)O1)[C@]34O)O2` (stereo partly drawn): the activity change, negative = inhibition was -6.74% (inactive).

With `N[C@@H](CCC(=O)N[C@@H](CS[NH2+][O-])C(=O)NCC(=O)O)C(=O)O`, the activity change, negative = inhibition is 15.6% (inactive).

As for `CCc1cnn2c(NCc3ccc[n+]([O-])c3)cc(N3CCCC[C@H]3CCO)nc12`, the activity change, negative = inhibition is -74.2% (active).

As for `CN(C)N(C)C(=O)[C@@]1(Cc2ccccc2)CCCN(C(=O)[C@@H](Cc2c[nH]c3ccccc23)NC(=O)C(C)(C)N)C1`, the activity change, negative = inhibition is 17.2% (inactive).

Take `CC1(C)CCC(C)(C)c2cc(Cn3cccn3)c(/C=C/c3ccc(C(=O)O)cc3)cc21`: the activity change, negative = inhibition is 15.2% (inactive).

With `CC(C)n1nnc2cc(C(=O)O)ccc21`, the activity change, negative = inhibition was 9.2% (inactive) and 12.9% (inactive).

For `COc1ccccc1N1CCN(CCCCNC(=O)c2ccc3ccccc3c2)CC1`, the activity change, negative = inhibition is -12.8% (inactive).

Consider `O=C1Cc2c([nH]c3ccc(Br)cc23)-c2ncccc2N1`, for which the activity change, negative = inhibition was 206% (inactive).

In the case of `O=C(Nc1c(-c2cccs2)nc2ccccn12)c1ccc(Cl)cc1`, the activity change, negative = inhibition was 6.95% (inactive).

Take `O=C1CCC(c2ccccc2)(C2CCN(Cc3ccc(I)cc3)CC2)C(=O)N1` (stereo not drawn): the activity change, negative = inhibition is 11.1% (inactive).

With `CC(=O)NC(Cc1c[nH]c2ccccc12)C(=O)OCc1cc(C(F)(F)F)cc(C(F)(F)F)c1` (stereo not drawn), the activity change, negative = inhibition is -1.95% (inactive).

Take `COc1ccccc1OCC(O)CNC(C)C` (stereo not drawn): the activity change, negative = inhibition was 17.1% (inactive) and 3.92% (inactive).

With `C=CC(=O)Nc1cc2c(Nc3ccc(F)c(Cl)c3)ncnc2cc1C#CC(C)(C)N1CCN(C)CC1`, the activity change, negative = inhibition was -57.7% (inactive).

In the case of `N[C@@]1(C(=O)O)CC[C@H]2[C@H](C(=O)O)[C@H]21`, the activity change, negative = inhibition is 6.82% (inactive).

For the molecule `N#C/C(=C/c1ccc(O)c(O)c1)C(=O)NCc1ccccc1`, the activity change, negative = inhibition is 27.2% (inactive).

For the molecule `COc1cc2ncn(-c3cc(OCc4ccccc4C(F)(F)F)c(C(N)=O)s3)c2cc1OC`, the activity change, negative = inhibition is -75.1% (active).

For `O=c1cc(-c2ccccc2)oc2c(O)c(O)ccc12`, the activity change, negative = inhibition was -85.8% (active).

Take `N[C@H](C(=O)O)[C@H](O)c1ccc(O)c(O)c1`: the activity change, negative = inhibition was -6.51% (inactive).

With `CC[C@]1(O)CC2CN(CCc3c([nH]c4ccccc34)[C@@](C(=O)OC)(c3cc4c(cc3OC)N(C=O)[C@H]3[C@@](O)(C(=O)OC)[C@H](OC(C)=O)[C@]5(CC)C=CCN6CC[C@]43[C@@H]65)C2)C1` (stereo partly drawn), the activity change, negative = inhibition was -76.5% (active).

As for `CC(=O)NC(Cc1ccccc1)C(=O)O` (stereo not drawn), the activity change, negative = inhibition was 20.2% (inactive).

For `CC(=O)NS(=O)(=O)c1ccc(NC(=O)c2ccccc2C(=O)O)cc1`, the activity change, negative = inhibition was 1.07% (inactive).

As to `Cn1cnc([N+](=O)[O-])c1Sc1ncnc2nc[nH]c12`, the activity change, negative = inhibition was -68.2% (inactive) and -74.1% (active).

Consider `COc1ccc(-c2cc(=O)c3c(OC)c(OC)c(OC)c(OC)c3o2)cc1OC`, for which the activity change, negative = inhibition was 14.2% (inactive).

Regarding `Cn1cc(C[C@@H](N)C(=O)O)c2ccccc21`, the activity change, negative = inhibition is 16% (inactive).

With `O=c1cc(-c2ccc(O)cc2)oc2cc(O)ccc12`, the activity change, negative = inhibition was 22.2% (inactive).

On to `CCO[C@@H](Cc1ccc(OCCc2ccc(OS(C)(=O)=O)cc2)cc1)C(=O)O`, for which the activity change, negative = inhibition is 11% (inactive).

Take `C#C[C@]1(O)CCC2C3CCc4cc(O)ccc4C3CC[C@@]21C` (stereo partly drawn): the activity change, negative = inhibition is -81.3% (active).

Consider `NC(C(=O)O)[C@@H]1CC(Cl)=NO1` (stereo partly drawn), for which the activity change, negative = inhibition was -82% (active).

With `O=c1c(OC2OC(CO)C(O)C(O)C2O)c(-c2ccc(O)c(O)c2)oc2cc(O)cc(O)c12` (stereo not drawn), the activity change, negative = inhibition is -1.42% (inactive).

Consider `O=C(Oc1cccc2cccnc12)c1ccccc1`, for which the activity change, negative = inhibition is 9.16% (inactive) and -0.158% (inactive).

Take `Cc1ccc(C(=O)Nc2ccc(Oc3cc4cnn(C)c4cc3-c3cn[nH]c3)c(F)c2)c(=O)n1-c1ccc(F)cc1`: the activity change, negative = inhibition is -82.1% (active).

In the case of `COC(=O)C1=C(C)NC(C)=C(C(=O)OCCN(C)Cc2ccccc2)C1c1cccc([N+](=O)[O-])c1` (stereo not drawn), the activity change, negative = inhibition is 31.7% (inactive) and 1.2% (inactive).

Consider `Cc1nccc2[nH]c(=O)ccc12`, for which the activity change, negative = inhibition was 4.39% (inactive).

Take `CC[C@@H](CO)Nc1nc(NCc2ccccc2)c2ncn(C(C)C)c2n1`: the activity change, negative = inhibition is -3.07% (inactive).

For `C#CC1(O)CCC2C3CCC4=Cc5oncc5CC4(C)C3CCC21C` (stereo not drawn), the activity change, negative = inhibition was -93.9% (active).

Turning to `CC(Cc1ccccc1)(NC(=O)CN)c1ccccc1` (stereo not drawn), the activity change, negative = inhibition was -47.2% (inactive) and 8.98% (inactive).

Take `CC(C)NC[C@@H](C(=O)N1CCN(c2ncnc3c2[C@H](C)C[C@@H]3O)CC1)c1ccc(Cl)cc1`: the activity change, negative = inhibition was 9.17% (inactive).

Regarding `Clc1ccc2c(N3CCN(CCCN4CCN(c5ccnc6cc(Cl)ccc56)CC4)CC3)ccnc2c1`, the activity change, negative = inhibition is 1.21% (inactive).

For `O=C(c1ccc(C(=O)N2CCC(N3CCCC3)CC2)c(Nc2ccccc2)c1)N1CCC(N2CCCC2)CC1`, the activity change, negative = inhibition was -4.76% (inactive).

With `C[C@@H]1O[C@@H](OC[C@H]2OC(Oc3c(-c4ccc(OCCO)c(OCCO)c4)oc4cc(OCCO)cc(O)c4c3=O)[C@H](O)[C@@H](O)[C@@H]2O)[C@H](O)[C@H](O)[C@H]1O` (stereo partly drawn), the activity change, negative = inhibition was 0.547% (inactive).

With `COc1ccc(CCN(C)CCCC(C#N)(c2cc(OC)c(OC)c(OC)c2)C(C)C)cc1OC` (stereo not drawn), the activity change, negative = inhibition was 41.7% (inactive).

With `Cc1nc2c(c(=O)[nH]1)CSCC2`, the activity change, negative = inhibition is -9.85% (inactive).

For the molecule `CCC(=O)OCC(=O)[C@@]1(OC(=O)CC)[C@@H](C)C[C@H]2[C@@H]3CCC4=CC(=O)C=C[C@]4(C)[C@@]3(F)[C@@H](O)C[C@@]21C`, the activity change, negative = inhibition was -3.54% (inactive).

Regarding `O=C(CCCN1CCC(O)(c2ccc(Cl)cc2)CC1)c1ccc(F)cc1`, the activity change, negative = inhibition was 7.06% (inactive) and 15.9% (inactive).

Turning to `CCCC[C@H](NC(=O)[C@@H]1[C@@H]2[C@H](CN1C(=O)[C@@H](NC(=O)NC1(CS(=O)(=O)C(C)(C)C)CCCCC1)C(C)(C)C)C2(C)C)C(=O)C(=O)NC1CC1`, the activity change, negative = inhibition was 23.2% (inactive).

Turning to `CC(=O)NCC(=O)N1[C@@H]2CC[C@H]1c1ccc(Nc3ncc(C(F)(F)F)c(NC4CCC4)n3)cc12`, the activity change, negative = inhibition was -73.8% (active).

Take `CC(O)C1C(=O)N2C(C(=O)O)=C(C3CCCO3)SC12` (stereo not drawn): the activity change, negative = inhibition was 5.92% (inactive).

With `Cc1[nH]c(=O)c(C#N)cc1-c1ccncc1`, the activity change, negative = inhibition is 46.4% (inactive) and 9.05% (inactive).

Regarding `CCOC(=O)C12CC1/C(=N/O)c1ccccc1O2` (stereo not drawn), the activity change, negative = inhibition is 10.1% (inactive).

On to `O=C(NC1CCOCC1)c1ccc(-c2cc(-c3cn[nH]c3-c3ccccn3)ccn2)cc1`, for which the activity change, negative = inhibition was -1.45% (inactive).

`C=COCC(F)(F)F`: the activity change, negative = inhibition is 2.78% (inactive).

In the case of `COc1cc2c(cc1OC)C(=O)OC2`, the activity change, negative = inhibition was -0.409% (inactive).

`O=c1[nH]c(=O)n([C@H]2C[C@H](O)[C@@H](CO)O2)cc1F`: the activity change, negative = inhibition is -81.1% (active).

In the case of `O=C(O)c1cc(-c2ccccc2)nc2ccccc12`, the activity change, negative = inhibition is 42.2% (inactive) and 11.3% (inactive).

With `C[C@@H]1C(=O)O[C@H]2CC34[C@H]5C[C@@H](C(C)(C)C)[C@]36[C@@H](OC(=O)[C@@H]6O)O[C@@]4(C(=O)O5)[C@]21O` (stereo partly drawn), the activity change, negative = inhibition was 5.52% (inactive).

As for `CCOC(=O)[C@@]1(CCCCCCOc2ccc(Cl)cc2)CO1`, the activity change, negative = inhibition is 17.5% (inactive).

As for `COc1c(-c2ccc3cc(NS(C)(=O)=O)ccc3c2)cc(-n2ccc(=O)[nH]c2=O)cc1C(C)(C)C`, the activity change, negative = inhibition is 17.6% (inactive).

Turning to `NC(=O)C1CSSCCC(=O)NC(CCCCN=C(N)N)C(=O)NCC(=O)NC(CC(=O)O)C(=O)NC(Cc2c[nH]c3ccccc23)C(=O)N2CCCC2C(=O)N1` (stereo not drawn), the activity change, negative = inhibition is 1.76% (inactive).

With `Nc1nc(-c2ccc(Cl)c(Cl)c2)c(-c2ccncc2)s1`, the activity change, negative = inhibition is -9.5% (inactive).

For `C=CC(C)(C)c1cc(/C=C/C(=O)c2ccc(O)cc2)c(OC)cc1O`, the activity change, negative = inhibition is 187% (inactive).

`CCOC(=O)c1c(C)n(C)c2ccc(O)cc12`: the activity change, negative = inhibition was -6.15% (inactive) and 12.7% (inactive).

As for `CN1C[C@@H]2c3ccccc3Oc3ccc(Cl)cc3[C@H]2C1`, the activity change, negative = inhibition was 14.2% (inactive).
